Calls of active or inactive are those of the source.
How the values were obtained:
[1] = test system: Plasmodium falciparum Sir2 (PF13_0152, Sir2A); test: pfSir2 binders on small-molecule microarrays, primary screen, biochemical, small-molecule microarray, 635 nm fluorescence (AID 1098); conditions: small-molecule microarray binding, fluorescence 635 nm; higher = more signal;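 further: score merges spot fluorescence intensity with its signal-to-noise ratio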
[2] = small-molecule microarray binders of probe aDKK1, primary screen, biochemical, biotinylated probe, 635/667 nm fluorescence (AID 1099); conditions: higher = more signal;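 further: score merges 667nm spot fluorescence with signal to noise across triplicate slides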
[3] = small-molecule microarray binders of probe aCHRDL2, primary screen, biochemical, biotinylated probe, 635/667 nm fluorescence (AID 1100); conditions: higher = more signal
[4] = splicing luciferase reporter signal modulators, primary screen, spliceosome inhibition project, cell-based, HEK293, splice +/- reporter (AID 1101); conditions: luminescence, 24 h, higher = more signal, called active from +8 up or from −8 down;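 further: HEK293 cells carrying a splicing-competent luciferase reporter gene; test concentration not given here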
[5] = biological target: Fibroblast growth factor 10 (Homo sapiens) (UniProt O15520); test: FGF10 binders on small-molecule microarrays, primary screen, biochemical, small-molecule microarray, 635 nm fluorescence (AID 1102); conditions: FGF10 binding, fluorescence 635 nm, higher = more signal
Fibroblast growth factor 10 (Homo sapiens), sequence (O15520 whole entry, looked up): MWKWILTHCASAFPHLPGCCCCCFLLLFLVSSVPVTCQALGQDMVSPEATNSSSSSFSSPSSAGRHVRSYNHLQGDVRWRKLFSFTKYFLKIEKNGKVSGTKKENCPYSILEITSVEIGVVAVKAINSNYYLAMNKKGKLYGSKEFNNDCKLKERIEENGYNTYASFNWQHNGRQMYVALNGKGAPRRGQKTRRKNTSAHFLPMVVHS

[6] = test system: glycogen synthase kinase-3 (GSK3A per assay name; protocol says GSK3B); test: GSK3 binders on small-molecule microarrays, primary screen, biochemical, small-molecule microarray, 635 nm fluorescence, GSK3A (AID 1103); conditions: small-molecule microarray binding, fluorescence 635 nm; higher = more signal; further: the record names both GSK3A and GSK3B
[7] = biological target: Epidermal growth factor receptor (Homo sapiens) (UniProt P00533); test: EGFR binders on small-molecule microarrays, primary screen, biochemical, small-molecule microarray, 635 nm fluorescence (AID 1104); conditions: EGFR binding, higher = more signal;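 further: score merges 667 nm emission intensity with spot signal to noise over triplicate slides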
Epidermal growth factor receptor (Homo sapiens), sequence (P00533 whole entry, looked up): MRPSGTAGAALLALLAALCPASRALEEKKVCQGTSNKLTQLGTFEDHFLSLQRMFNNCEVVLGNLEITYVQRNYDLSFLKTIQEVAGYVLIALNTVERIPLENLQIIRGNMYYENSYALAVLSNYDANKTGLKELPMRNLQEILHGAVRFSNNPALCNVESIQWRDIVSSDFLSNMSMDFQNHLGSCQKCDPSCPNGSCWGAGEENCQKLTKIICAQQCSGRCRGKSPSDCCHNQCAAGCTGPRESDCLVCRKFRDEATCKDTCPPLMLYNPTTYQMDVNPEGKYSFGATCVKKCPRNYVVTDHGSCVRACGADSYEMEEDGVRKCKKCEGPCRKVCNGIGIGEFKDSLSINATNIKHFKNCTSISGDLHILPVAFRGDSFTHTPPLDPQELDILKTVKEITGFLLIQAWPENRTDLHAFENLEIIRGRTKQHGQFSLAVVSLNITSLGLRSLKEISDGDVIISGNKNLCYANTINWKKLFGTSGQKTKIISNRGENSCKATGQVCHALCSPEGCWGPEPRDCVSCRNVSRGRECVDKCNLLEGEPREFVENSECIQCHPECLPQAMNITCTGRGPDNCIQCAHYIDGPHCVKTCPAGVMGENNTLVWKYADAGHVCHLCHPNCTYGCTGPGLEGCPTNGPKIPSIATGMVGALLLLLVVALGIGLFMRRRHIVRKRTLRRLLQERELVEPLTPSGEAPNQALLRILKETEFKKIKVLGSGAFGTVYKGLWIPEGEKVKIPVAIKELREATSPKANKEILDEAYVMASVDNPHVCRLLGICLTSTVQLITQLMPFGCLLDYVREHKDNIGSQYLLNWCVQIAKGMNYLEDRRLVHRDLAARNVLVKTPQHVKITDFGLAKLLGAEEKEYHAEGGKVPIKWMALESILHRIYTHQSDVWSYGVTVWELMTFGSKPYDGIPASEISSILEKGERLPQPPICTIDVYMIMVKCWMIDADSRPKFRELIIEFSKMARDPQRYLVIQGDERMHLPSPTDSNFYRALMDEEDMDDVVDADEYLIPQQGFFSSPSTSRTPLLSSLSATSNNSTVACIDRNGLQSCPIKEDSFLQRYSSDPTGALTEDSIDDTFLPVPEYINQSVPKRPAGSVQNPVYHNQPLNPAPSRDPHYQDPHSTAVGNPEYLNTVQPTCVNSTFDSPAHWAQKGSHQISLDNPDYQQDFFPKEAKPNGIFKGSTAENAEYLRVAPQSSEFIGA

[8] = biological target: Follistatin-related protein 3 (Homo sapiens) (UniProt O95633); test: FSTL3 binders on small-molecule microarrays, primary screen, biochemical, small-molecule microarray, 635 nm fluorescence (AID 1105); conditions: FSTL3 binding, higher = more signal;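 further: score merges emission near 667 nm and signal to noise per printed spot across three slides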
Follistatin-related protein 3 (Homo sapiens), sequence (O95633 whole entry, looked up): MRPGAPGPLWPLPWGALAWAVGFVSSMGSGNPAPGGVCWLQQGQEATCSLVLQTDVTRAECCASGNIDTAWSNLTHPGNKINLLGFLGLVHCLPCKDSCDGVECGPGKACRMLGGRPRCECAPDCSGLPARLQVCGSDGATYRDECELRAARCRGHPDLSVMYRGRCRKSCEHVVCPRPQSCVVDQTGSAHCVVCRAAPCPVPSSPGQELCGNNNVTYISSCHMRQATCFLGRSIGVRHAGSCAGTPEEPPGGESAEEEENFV

[9] = biological target: Dickkopf-related protein 1 (Homo sapiens) (UniProt O94907); test: DKK1 binders on small-molecule microarrays, primary screen, biochemical, small-molecule microarray, 635 nm fluorescence scan (AID 1106); conditions: DKK1 binding, higher = more signal;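 further: score merges emission near 667 nm with signal to noise over three replicate slides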
Dickkopf-related protein 1 (Homo sapiens), sequence (O94907 whole entry, looked up): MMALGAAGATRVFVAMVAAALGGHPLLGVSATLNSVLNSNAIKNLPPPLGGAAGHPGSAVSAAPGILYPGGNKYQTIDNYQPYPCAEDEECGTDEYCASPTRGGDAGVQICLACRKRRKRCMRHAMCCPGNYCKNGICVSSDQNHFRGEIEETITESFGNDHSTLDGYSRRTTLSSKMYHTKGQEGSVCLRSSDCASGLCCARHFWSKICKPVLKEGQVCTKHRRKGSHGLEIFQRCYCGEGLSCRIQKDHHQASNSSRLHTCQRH

[10] = test system: Inhibin beta A chain (activin A); test: INHBA (activin A) binders on microarrays, primary screen, biochemical, small-molecule microarray, 635 nm fluorescence scan (AID 1107); conditions: small-molecule microarray binding, higher = more signal;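 further: mouse activin A protein probed at 4.33 µg/mL on printed slides; score merges bound-protein fluorescence near 667 nm with spot signal-to-noise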
[11] = test system: Human papillomavirus type 1a protein E7 (residues 44-93); test: HPV1a E7 fragment binders on microarrays, primary screen, biochemical, small-molecule microarray, residues 44-93, 635 nm fluorescence (AID 1108); conditions: small-molecule microarray binding, fluorescence 635 nm; higher = more signal;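 further: E7 fragment applied at 1 µg/mL in TBST for 1 h at 4 C; score combines spot fluorescence with its signal to noise ratio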
[12] = modulators of HCV replicon luciferase signal, primary screen, HCV replication inhibitor project, Huh7 cells, luciferase reporter (AID 1109); conditions: 48 h, higher = more signal;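 further: huh7 hepatoma cells harbouring a luciferase neomycin HCV replicon reporter; luciferase luminescence as measure of HCV replicon replication; test concentration not given here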
[13] = biological target: Left-right determination factor 2 (Homo sapiens) (UniProt O00292); test: LEFTY2 binders on small-molecule microarrays, primary screen, biochemical, small-molecule microarray, 635 nm fluorescence scan (AID 1110); conditions: LEFTY2 binding, higher = more signal
Left-right determination factor 2 (Homo sapiens), sequence (O00292 whole entry, looked up): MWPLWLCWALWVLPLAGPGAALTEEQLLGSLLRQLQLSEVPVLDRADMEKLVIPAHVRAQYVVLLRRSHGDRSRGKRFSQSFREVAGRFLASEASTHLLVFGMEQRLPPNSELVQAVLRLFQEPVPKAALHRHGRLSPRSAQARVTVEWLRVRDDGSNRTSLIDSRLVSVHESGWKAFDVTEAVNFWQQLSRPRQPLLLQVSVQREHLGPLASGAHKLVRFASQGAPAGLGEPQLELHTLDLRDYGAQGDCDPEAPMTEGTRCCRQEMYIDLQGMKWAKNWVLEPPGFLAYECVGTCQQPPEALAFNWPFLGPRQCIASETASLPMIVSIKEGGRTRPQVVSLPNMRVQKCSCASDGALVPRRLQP

[14] = biological target: Calmodulin-1 (Homo sapiens) (UniProt P0DP23); test: CALM1 binders on microarrays, EGTA buffer, profiling panel, biochemical, small-molecule microarray, Cy5-labelled CALM1 (AID 1111); conditions: Cy5-CALM1 binding fluorescence, higher = more signal;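 further: labelled calmodulin applied in Tris saline Tween buffer holding calcium plus EGTA and DTT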
[15] = biological target: Calmodulin-1 (Homo sapiens) (UniProt P0DP23); test: calcium-bound CALM1 binders on microarrays, profiling panel, artefact control for SMM control-protein annotation, biochemical, small-molecule microarray, Cy5-labelled CALM1, plus calcium (AID 1112); conditions: Cy5-CALM1 binding fluorescence, higher = more signal;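 further: score merges spot fluorescence with signal to noise from triplicate slides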
[16] = small-molecule microarray binders of probe aWnt5a, primary screen, biochemical, biotinylated probe, 635/667 nm fluorescence (AID 1113); conditions: higher = more signal;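 further: score merges 667 nm fluorescence intensity with signal-to-noise per printed feature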
[17] = small-molecule microarray binders of probe aShh, primary screen, biochemical, biotinylated probe, 635/667 nm fluorescence (AID 1114); conditions: higher = more signal;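 further: probe is biotin-labelled aShh protein from a stem cell growth factor screen; measures binding of labelled protein to compounds printed on the slide; score merges feature fluorescence at 667 nm with signal-to-noise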
[18] = small-molecule microarray binders of probe aNog, primary screen, biochemical, biotinylated probe, 635/667 nm fluorescence (AID 1115); conditions: higher = more signal;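 further: probe is biotinylated aNog protein used at 0.15 µg/mL for 1 h at 4 C; z-score combines 667 nm fluorescence of each spot with its signal to noise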
[19] = biological target: Torsin-1A-interacting protein 1 (Homo sapiens) (UniProt Q5JTV8); test: LAP1 binders from COS7 cell lysate, primary screen, small-molecule microarray, 635/667 nm fluorescence (AID 1116); conditions: COS7-hLAP1 lysate binding, 635 nm fluorescence, higher = more signal
Torsin-1A-interacting protein 1 (Homo sapiens), sequence (Q5JTV8 whole entry, looked up): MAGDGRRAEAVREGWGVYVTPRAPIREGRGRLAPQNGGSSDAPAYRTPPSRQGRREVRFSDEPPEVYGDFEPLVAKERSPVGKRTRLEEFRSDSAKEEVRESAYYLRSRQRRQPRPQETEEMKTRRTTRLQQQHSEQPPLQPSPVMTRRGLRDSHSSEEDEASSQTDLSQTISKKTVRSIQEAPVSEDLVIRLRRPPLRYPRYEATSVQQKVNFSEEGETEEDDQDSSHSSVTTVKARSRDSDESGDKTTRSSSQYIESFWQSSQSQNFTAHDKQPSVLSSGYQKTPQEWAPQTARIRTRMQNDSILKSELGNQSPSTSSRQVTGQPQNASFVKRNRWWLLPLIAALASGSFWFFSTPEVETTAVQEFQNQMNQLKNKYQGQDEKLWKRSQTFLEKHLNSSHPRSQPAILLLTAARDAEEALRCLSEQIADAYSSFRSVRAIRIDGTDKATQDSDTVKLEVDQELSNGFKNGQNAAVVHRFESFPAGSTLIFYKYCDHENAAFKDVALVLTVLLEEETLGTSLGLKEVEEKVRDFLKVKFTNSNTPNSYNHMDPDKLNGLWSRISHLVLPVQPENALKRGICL

[20] = biological target: Alpha-bungarotoxin (Bungarus multicinctus) (UniProt P60615); test: alpha-bungarotoxin binders on microarray, profiling panel, artefact control for SMM control protein annotation, biochemical, small-molecule microarray, Alexa647 label, 635/667 nm fluorescence (AID 1117); conditions: alpha-BTX-A647 binding fluorescence, higher = more signal
Alpha-bungarotoxin (Bungarus multicinctus), sequence (P60615 whole entry, looked up): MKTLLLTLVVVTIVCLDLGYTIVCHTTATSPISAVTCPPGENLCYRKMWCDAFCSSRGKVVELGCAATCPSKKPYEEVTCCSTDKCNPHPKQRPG

| Structure (SMILES) | composite z-score [1] | composite z-score [2] | composite z-score [3] | z-score [4] | composite z-score [5] | composite z-score [6] | composite z-score [7] | composite z-score [8] | composite z-score [9] | composite z-score [10] | composite z-score [11] | z-score [12] | composite z-score [13] | composite z-score [14] | composite z-score [15] | composite z-score [16] | composite z-score [17] | composite z-score [18] | composite z-score [19] | composite z-score [20] |
| --- | --- | --- | --- | --- | --- | --- | --- | --- | --- | --- | --- | --- | --- | --- | --- | --- | --- | --- | --- | --- |
| CO[C@@H]1COC(=O)CCC[C@@H](C)[C@H](OC)COC(=O)[C@H](Cc2ccccc2)NC(=O)CC=C[C@H]1C | 0.637 | -0.485 | -0.497 | -0.491 (inactive) | -0.974 | -0.999 | 0.231 | 0.507 | 0.915 | 1.6 | -1.68 | -1.48 | 0.714 | -1.16 | -1.81 | -0.197 | 0.194 | 0.0596 | -0.405 | -0.0864 |
| CN1C(=O)C2C=CC(C(O)c3ccc(Br)cc3)N(N(c3ccccc3)c3ccccc3)C2C1=O (stereo not given) | 0.259 | 0.359 | 1.04 | 0.605 (inactive) | -0.14 | -0.0403 | -0.211 | 0.0397 | -0.626 | 1.26 | 0.962 | -1.01 | -0.0937 | 1.16 | 0.428 | 0.0873 | 0.0639 | 0.654 | 0.513 | 1.12 |
| C[C@H](c1ccccc1)N1C(=O)[C@H]2[C@@H]3C(=CC[C@H]2C1=O)C(=O)[C@H]1O[C@H]1[C@H]3O | 0.816 | -0.191 | -0.559 | 4.45 (inactive) | 0.388 | 0.359 | 0.626 | 0.359 | 0.87 | 0.527 | -0.546 | -4.71 | 0.429 | -0.119 | -0.932 | -0.0405 | 0.0402 | -0.416 | 0.326 | -0.0114 |
| CC(C)(C)OC(=O)CC[C@]1(C(=O)NCc2ccccc2)N=C(c2ccc(OCCCO)cc2)O[C@H]1c1ccccc1 | 1.73 | -0.0749 | 0.574 | 0.351 (inactive) | 0.686 | 1.24 | 0.0167 | -0.136 | -0.402 | -0.285 | 1.02 | -2.44 | -0.598 | 1.91 | 0.683 | 0.257 | 0.147 | -0.198 | 1.6 | 1.53 |
| CCCCCN1CC=CC23O[C@@H]4C=CCOC(=O)[C@@H]4[C@H]2C(=O)N(CCCCCCO)[C@@H]3C1=O (stereo not given in full) | 1.93 | -0.0936 | 0.734 | -0.0127 (inactive) | -0.655 | -1.08 | -1.31 | -1.81 | -1.54 | -0.395 | -0.276 | 0.417 | -2 | -0.284 | 0.168 | -0.0417 | 0.0796 | 0.293 | 1.9 | -0.729 |
| COc1ccc([Si](C)(C)[C@H]2[C@H](CC(=O)N3CCC[C@H]3CO)O[C@@]3(C(=O)N(Cc4cccc(N5C(=O)COc6ccccc65)c4)c4ccccc43)[C@@H]2C)cc1 | 1.21 | -0.248 | -0.364 | -0.867 (inactive) | 0.369 | 0.803 | 0.771 | 0.959 | 0.519 | 0.572 | 1.08 | -2.51 | 0.805 | 1.36 | 0.487 | 0.0556 | -0.17 | 0.274 | 1.16 | -0.654 |
| COC(=O)CC=C[C@H](C)[C@@H](OCc1ccccc1Br)C(C)C | -0.0201 | -0.371 | -0.397 | -0.76 (inactive) | 0.321 | -0.243 | 0.195 | 0.285 | 0.292 | 0.0114 | -0.261 | 0.0087 | 0.551 | -0.354 | -0.679 | -0.0417 | -0.138 | -0.333 | -0.173 | 1.54 |
| O=C1C2C=CC(C(O)c3ccc([N+](=O)[O-])cc3)N(Nc3ccc([N+](=O)[O-])cc3)C2C(=O)N1c1ccccc1 (stereo not given) | 0.867 | 0.969 | 0.539 | -0.291 (inactive) | 0.818 | 1.29 | 0.301 | 0.255 | -0.12 | 0.69 | 1.47 | -0.74 | 0.179 | 2.01 | 0.757 | 0.152 | 0.0796 | 0.0473 | 1.3 | 2.8 |
| CC(C)=CCCC(C)=CCON=C1[C@H]2CCn3c(=O)n(Cc4cc5c(cc4Cl)OCO5)c(=O)n3[C@H]2[C@H](O)[C@@H]2O[C@H]12 | 0.398 | -0.277 | -0.248 | -0.696 (inactive) | 0.427 | 0.173 | 0.984 | 0.677 | 0.472 | 1.27 | -0.118 | -0.78 | 0.463 | -0.175 | -0.591 | 0.0388 | -0.138 | -0.181 | 0.989 | -0.112 |
| CC(CCN1CCc2nc(-c3ccccc3)c(-c3ccccc3)cc2C1)=NOC[C@@H](C)[C@H](OCc1ccccc1)C(C)C | 1.42 | -0.215 | 0.213 | -0.0457 (inactive) | -1.3 | -1.52 | -1.15 | -1.76 | -1.21 | 0.166 | -1.08 | -1.77 | -0.323 | -0.607 | 0.343 | -0.134 | -0.304 | -0.278 | -0.424 | 1.14 |
| CCCNC(=O)[C@@H]1c2ccccc2C(=O)N(c2ccc(C)cn2)[C@H]1c1ccc(CO)cc1 | 1.78 | 0.662 | 0.733 | 1.12 (inactive) | -0.584 | -0.503 | -0.327 | -1.06 | -0.537 | 1.14 | -1.05 | 0.0924 | -0.181 | -0.769 | -0.462 | -0.238 | -0.0155 | -0.434 | 0.185 | 0.4 |
| O=C1[C@H]2[C@H]3[C@H](O)[C@H](O)CC(=NOC[C@@H](O)COCc4ccco4)[C@@H]3CC[C@H]2C(=O)N1c1ccc(F)cc1F | 0.365 | -0.399 | -0.712 | 0.237 (inactive) | 0.579 | 0.318 | 0.931 | 0.499 | 0.671 | 0.574 | 0.427 | 0.199 | 0.74 | -0.616 | -1.01 | -0.0792 | -0.13 | -0.236 | 0.515 | -0.255 |

From PubChem BioAssay
